Publication PMC5540273 (PLoS ONE, 2017)

Test system: FLT3
Details: concentration: 1 μM, replicates: in singlicate; n = 1
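Note: KINOMEscan kinase panel screen.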

Compound	%Inh
Cn1cncc1-c1ccc2ncnc(Nc3ccc(OCc4ccccc4)cc3)c2c1 [GW320571]	62%
Cc1cc(-c2ccc3c(c2)CC[C@@H](N[C@@H](C)c2ccccc2)C3)cnc1N.Cl [GW412617]	27%
Fc1cccc(COc2nnc(-c3ccc4c(c3)CCO4)o2)c1	4%
O=C(Nc1n[nH]c2cc(-c3cccc(F)c3F)ccc12)C1CC1 [SB-733894]	0%
COc1cc(Nc2nccc(N3CCC(NC(=O)Nc4cc(C)ccc4C)C3)n2)cc(OC)c1OC (centres unmarked) [GSK1379762]	36%
CC(C)(C)c1ccc(C(=O)Nc2cn3cc(Cl)ccc3n2)cc1	70%
COc1ccc2nc(-c3cccc(C)n3)nc(Nc3ccncc3)c2c1 [GSK204919]	0%
Cc1c(O)cccc1Nc1ccnc2ccc(C(F)(F)F)cc12.Cl [GW466413]	0%
Cc1ccc(-c2cc(-c3c[nH]nc3-c3ccccn3)ccn2)cc1 [GW684088]	0%
O=S(=O)(c1ccc(-c2ccnc3[nH]ccc23)cc1)N1CCCC1 [GSK846226]	0%
Cn1ccc2ncnc(Oc3cccc(C(=O)Nc4ccccc4)c3)c21	17%
CCCc1ccc(S(=O)(=O)NC2CCN(c3ccnc(Nc4ccc(F)cc4)n3)C2)cc1 (centres unmarked) [GSK1379715]	0%
O=C1NC(=O)C(N2CCc3ccccc32)=C1c1ccccc1Cl [SB-373598]	2%
COC(=O)c1c(-c2ccccc2)c2cc(OC)ccc2c(=O)n1Cc1ccccc1	8%
